Experimental data reported in PubChem BioAssay (Tox21).
Values joined by “and” are separate entries in the source; they are usually repeats but may differ in a detail not shown here. Equal values may be shown once. Results filed as inconclusive are left out. A call without a number means that no potency is given here. The source holds several records for some structures; these can differ, active in one and inactive in another. Active and inactive are the calls of the source. Unless noted, calls come from the whole dose curve; as a rule, active = well fitted curve in the direction sought with a large enough effect in the repeat runs; inconclusive = weak or mixed curves; inactive = no such curve, though single readings can be large; an effect the other way counts as inactive or inconclusive.

How the values were obtained:
[1] = qHTS assay to identify small molecule antagonists of the sonic hedgehog signaling (Shh) pathway (AID 1259369; calls by dose curve; note: nearly all actives have a fitted effect of over 45% in size; note: potency is the fitted concentration of half-maximal effect)
Outline: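 Antagonist mode: compound added to 3T3 Gli1-Luc cells followed by conditioned-medium stimulation, 24 h at 37 C, 5% CO2. Inhibition taken as loss of Gli1-driven luciferase luminescence.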

[2] = biological target: Estrogen receptor beta (Homo sapiens) (UniProt Q92731); experiment: qHTS assay to identify small molecule agonists of the estrogen receptor beta (ER-beta) signaling pathway (AID 1259377; active = well fitted activation curve with a large enough effect in the signal ratio in the repeat runs, not every such curve was filed as active; the % refers to the signal ratio)
Sequence of Estrogen receptor beta (Homo sapiens) (Q92731 whole entry, looked up): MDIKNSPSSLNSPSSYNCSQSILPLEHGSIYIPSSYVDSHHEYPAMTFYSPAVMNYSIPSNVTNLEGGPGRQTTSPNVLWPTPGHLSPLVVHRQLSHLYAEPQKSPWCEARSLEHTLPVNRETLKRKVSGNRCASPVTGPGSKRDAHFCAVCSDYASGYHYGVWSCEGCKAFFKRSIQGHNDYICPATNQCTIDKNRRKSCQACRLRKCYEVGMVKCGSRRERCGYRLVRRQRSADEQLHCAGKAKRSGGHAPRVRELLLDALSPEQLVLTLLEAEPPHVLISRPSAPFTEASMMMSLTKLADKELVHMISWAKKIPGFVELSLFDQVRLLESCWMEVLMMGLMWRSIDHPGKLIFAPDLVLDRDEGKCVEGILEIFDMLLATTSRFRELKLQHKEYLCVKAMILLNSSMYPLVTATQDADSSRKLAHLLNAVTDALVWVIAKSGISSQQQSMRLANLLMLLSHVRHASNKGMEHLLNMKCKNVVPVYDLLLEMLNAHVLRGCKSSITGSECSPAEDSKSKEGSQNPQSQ
Outline: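 ER-beta-UAS-bla HEK293T (GripTite) cells carrying a UAS-driven beta-lactamase reporter, in medium with 2% charcoal-stripped FBS, were exposed to compounds for 16 hr at 37C; LiveBLAzer B/G FRET substrate was then added and fluorescence read after 2 hours at room temperature.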

[3] = qHTS assay to identify small molecule agonists of the androgen receptor (AR) signaling pathway in the presence of an antagonist - cell viability counter screen (AID 1259379);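 note: MDA-kb2 human breast cancer cells carrying an MMTV luciferase reporter; series mostly up to about 92 µM; nearly all actives have a fitted effect of over 25% in size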
Outline: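 Cytotoxicity counter-screen run in the same wells as the nilutamide-challenged (3.0 µM final) AR agonist assay in MDA-kb2 cells. Compounds tested at 15 concentrations for 16 h, 37 °C without CO2; CellTiter-Fluor fluorescence read.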

[4] = qHTS assay to identify small molecule agonists of the estrogen receptor beta (ER-beta) signaling pathway - cell viability counter screen (AID 1259380); note: nearly all actives have a fitted effect of over 30% in size
Outline: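 Cell viability counter screen: CellTiter-Glo luminescence (30 min, room temperature) measured in the same wells as the beta-lactamase readout, after 16 hr compound exposure at 37C of ER-beta-bla HEK293T cells in 2% charcoal-stripped FBS medium.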

[5] = biological target: Androgen receptor (Homo sapiens) (UniProt P10275); experiment: qHTS assay to identify small molecule agonists of the androgen receptor (AR) signaling pathway in the presence of an antagonist (AID 1259381; calls by dose curve; note: nearly all actives have a fitted effect of over 15% in size)
Sequence of Androgen receptor (Homo sapiens) (P10275 whole entry, looked up): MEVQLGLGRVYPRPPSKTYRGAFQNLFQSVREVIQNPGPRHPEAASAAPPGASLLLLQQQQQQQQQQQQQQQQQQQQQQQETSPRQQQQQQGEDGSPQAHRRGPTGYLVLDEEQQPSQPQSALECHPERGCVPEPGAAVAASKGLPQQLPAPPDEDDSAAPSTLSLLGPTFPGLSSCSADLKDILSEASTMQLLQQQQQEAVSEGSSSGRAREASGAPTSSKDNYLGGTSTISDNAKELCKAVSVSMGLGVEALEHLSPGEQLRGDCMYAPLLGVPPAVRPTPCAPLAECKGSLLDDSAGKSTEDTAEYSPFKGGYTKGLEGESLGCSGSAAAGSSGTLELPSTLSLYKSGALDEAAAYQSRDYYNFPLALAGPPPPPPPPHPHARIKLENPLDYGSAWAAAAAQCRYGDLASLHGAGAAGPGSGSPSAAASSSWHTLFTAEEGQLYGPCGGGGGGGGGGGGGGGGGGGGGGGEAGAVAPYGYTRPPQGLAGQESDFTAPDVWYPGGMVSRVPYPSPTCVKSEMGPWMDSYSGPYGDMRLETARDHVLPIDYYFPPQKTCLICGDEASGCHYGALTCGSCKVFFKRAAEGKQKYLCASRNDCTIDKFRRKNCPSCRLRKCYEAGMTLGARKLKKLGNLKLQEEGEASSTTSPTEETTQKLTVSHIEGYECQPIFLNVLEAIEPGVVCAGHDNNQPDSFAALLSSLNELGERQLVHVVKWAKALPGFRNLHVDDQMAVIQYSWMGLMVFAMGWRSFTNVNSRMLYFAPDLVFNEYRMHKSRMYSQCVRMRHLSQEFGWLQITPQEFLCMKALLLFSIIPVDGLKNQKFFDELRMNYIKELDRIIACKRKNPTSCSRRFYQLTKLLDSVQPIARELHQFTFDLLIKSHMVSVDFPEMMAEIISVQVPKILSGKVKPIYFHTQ
Outline: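 Agonist-mode confirmation run against 3.0 uM final nilutamide: compounds titrated at 15 concentrations onto MDA-kb2 MMTV-luciferase reporter cells. Luminescence measured with ONE-Glo following 16 hr incubation, 37C, 0% CO2.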

[6] = qHTS assay to identify small molecule antagonists of the estrogen receptor beta (ER-beta) signaling pathway - cell viability counter screen (AID 1259382); note: series mostly up to about 92 µM; nearly all actives have a fitted effect of over 55% in size
Outline: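 Cytotoxicity was measured in the same wells by CellTiter-Glo luminescence after 30 min at room temperature. Cells were ER-beta-bla HEK293T in charcoal-stripped serum, given compound together with 1 nM E2 and incubated 16 h at 37C.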

[7] = biological target: Estrogen receptor (Homo sapiens) (UniProt P03372); experiment: qHTS assay to identify small molecule agonists of the estrogen receptor alpha (ER-alpha) signaling pathway in the presence of an antagonist (AID 1259383; calls by dose curve; note: top concentration of the series differs between compounds; nearly all actives have a fitted effect of over 15% in size)
Sequence of Estrogen receptor (Homo sapiens) (P03372 whole entry, looked up): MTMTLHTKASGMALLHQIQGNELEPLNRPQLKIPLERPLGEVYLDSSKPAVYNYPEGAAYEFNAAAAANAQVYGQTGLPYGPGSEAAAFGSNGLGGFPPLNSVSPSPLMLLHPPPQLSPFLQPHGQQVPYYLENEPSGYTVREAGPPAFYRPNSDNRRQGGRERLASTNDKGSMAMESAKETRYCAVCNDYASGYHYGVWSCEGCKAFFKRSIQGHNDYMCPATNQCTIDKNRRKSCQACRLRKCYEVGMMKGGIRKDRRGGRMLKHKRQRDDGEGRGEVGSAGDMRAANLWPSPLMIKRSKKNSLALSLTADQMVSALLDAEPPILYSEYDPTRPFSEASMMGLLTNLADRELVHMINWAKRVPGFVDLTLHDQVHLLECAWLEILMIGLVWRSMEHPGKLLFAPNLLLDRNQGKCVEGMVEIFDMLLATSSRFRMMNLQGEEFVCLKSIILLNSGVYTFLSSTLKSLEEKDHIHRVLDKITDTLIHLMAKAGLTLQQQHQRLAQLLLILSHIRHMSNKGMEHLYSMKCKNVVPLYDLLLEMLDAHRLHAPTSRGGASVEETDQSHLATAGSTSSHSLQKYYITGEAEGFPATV
Outline: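 Agonist-mode confirmation run in the presence of 10.0nM (final) ICI-182,780 antagonist. The reporter was ERE-driven luciferase in VM7Luc4E2 cells, grown in charcoal-stripped serum. Cells were exposed to 15-concentration compound series for 22hr, then ONE-Glo luminescence was read.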

[8] = biological target: Thyrotropin receptor (Homo sapiens) (UniProt P16473); experiment: qHTS assay to identify small molecule antagonists of the thyroid stimulating hormone receptor (TSHR) signaling pathway (AID 1259385; calls by dose curve; note: nearly all actives have a fitted effect of over 20% in size)
Sequence of Thyrotropin receptor (Homo sapiens) (P16473 whole entry, looked up): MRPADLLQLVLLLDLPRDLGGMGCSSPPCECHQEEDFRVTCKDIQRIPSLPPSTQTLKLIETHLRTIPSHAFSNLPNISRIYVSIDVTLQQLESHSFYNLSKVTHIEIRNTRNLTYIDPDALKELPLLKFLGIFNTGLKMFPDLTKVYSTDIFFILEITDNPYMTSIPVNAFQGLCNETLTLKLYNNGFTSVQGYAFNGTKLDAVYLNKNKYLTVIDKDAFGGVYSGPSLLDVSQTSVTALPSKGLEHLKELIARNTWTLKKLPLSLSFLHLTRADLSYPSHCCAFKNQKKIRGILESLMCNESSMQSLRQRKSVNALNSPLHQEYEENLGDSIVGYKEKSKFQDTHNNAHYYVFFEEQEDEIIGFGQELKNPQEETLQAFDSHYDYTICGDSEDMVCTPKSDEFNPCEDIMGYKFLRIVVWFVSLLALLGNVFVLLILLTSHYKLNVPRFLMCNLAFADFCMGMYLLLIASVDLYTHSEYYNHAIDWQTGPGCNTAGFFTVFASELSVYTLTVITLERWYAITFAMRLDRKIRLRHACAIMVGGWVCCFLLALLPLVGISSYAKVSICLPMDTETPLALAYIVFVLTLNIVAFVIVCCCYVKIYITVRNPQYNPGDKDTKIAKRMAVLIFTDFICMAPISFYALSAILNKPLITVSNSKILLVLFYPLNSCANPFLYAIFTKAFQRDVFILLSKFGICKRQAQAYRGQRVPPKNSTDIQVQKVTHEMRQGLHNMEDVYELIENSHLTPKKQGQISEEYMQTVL
Outline: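 TSHR-HEK293 cells (800/well) plated 18 h, then compounds with Ro20-1724 and TSH at 1.5 ng/mL final, 30 min at room temperature. cAMP quantified by HTRF (cAMP-d2/anti-cAMP-cryptate, 1 h); 15 concentrations in triplicate.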

[9] = biological target: Estrogen receptor beta (Homo sapiens) (UniProt Q92731); experiment: qHTS assay to identify small molecule antagonists of the estrogen receptor beta (ER-beta) signaling pathway (AID 1259378; active = well fitted inhibition curve with a large enough effect in the signal ratio in the repeat runs, not every such curve was filed as active; the % refers to the signal ratio)
Outline: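 ER-beta-UAS-bla HEK293T cells in 2% charcoal-stripped FBS medium treated with compound plus 1nM final 17-beta-estradiol for 16 hr at 37C. Beta-lactamase reporter read by FRET substrate fluorescence after 2 hours at room temperature.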

[10] = qHTS assay to identify small molecule agonists or antagonists of the thyroid stimulating hormone receptor (TSHR) signaling pathway - wild type cell line counter screen (AID 1259384; calls by dose curve)
Outline: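 Wild-type Hek293 cells, 800/well, 18 h at 37C, then compound with Ro20-1724 for 30 min RT. cAMP by HTRF (cAMP-d2/anti-cAMP cryptate), 1 h RT, fluorescence read. 15 concentrations, triplicates.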

SMILES	Potency [1]	Potency [2]	Potency [3]	Potency [4]	outcome [5]	outcome [6]	outcome [7]	outcome [8]	outcome [9]	outcome [10]
CC(C)(C)C(=O)CCl	inactive	inactive	inactive	inactive	inactive	inactive	inactive	inactive		
c1ccc2c(c1)CCCC2	inactive	inactive	inactive	inactive	inactive	inactive	inactive	inactive		
CC[N+](=O)[O-]	inactive	inactive	inactive	inactive		inactive		inactive	inactive	
Cc1cc(Cl)ccc1OC(C)C(=O)O (centres undefined)	inactive	inactive	inactive	inactive		inactive	inactive			
CCOC(=O)CC(SP(=O)(OC)OC)C(=O)OCC (centres undefined)	inactive	inactive	inactive	inactive		inactive		inactive	inactive	inactive
C=CC(=O)OCCCCCC(C)C	inactive	inactive	inactive	inactive	inactive	inactive	inactive	inactive	inactive	inactive
CNC(=O)O/N=C(\SC)C(=O)N(C)C	inactive	inactive		inactive	inactive	inactive	inactive	inactive	inactive	inactive
Clc1cnc(Oc2ccc(Oc3ncc(Cl)cc3Cl)cc2)c(Cl)c1	inactive	inactive	inactive	inactive		inactive		inactive	inactive	
O=C(O)C(Br)Br	inactive	inactive	inactive	inactive		inactive	inactive		inactive	
COC(=O)Nc1cccc(OC(=O)Nc2cccc(C)c2)c1	inactive	inactive	inactive	inactive		inactive				
COP(=S)(OC)Oc1ccc(SC)c(C)c1	inactive	inactive	inactive	inactive		inactive	inactive			
Nc1cccc(Cl)c1	inactive	inactive	inactive	inactive		inactive	inactive	inactive	inactive	
CNc1cnn(-c2cccc(C(F)(F)F)c2)c(=O)c1Cl	inactive	inactive	inactive	inactive		inactive			inactive	
CNC(=O)O/N=C/C(C)(C)S(C)=O (centres undefined)	39.1 µM (active) and inactive	inactive	inactive	inactive		inactive	inactive	inactive	inactive	inactive
OCc1ccco1	inactive	inactive	inactive	inactive		inactive	inactive	inactive	inactive	
O=S(=O)(O)OOS(=O)(=O)O	inactive	inactive	inactive	inactive		inactive			inactive	
COC(C)(C)CCCC(C)C/C=C/C(C)=C/C(=O)OC(C)C (centres undefined)	inactive	inactive	inactive	inactive	inactive	inactive		inactive		
CN(C)C(=O)C(c1ccccc1)c1ccccc1	inactive	inactive	inactive	inactive		inactive				
Nc1ccc(N)cc1	54.7 µM (active) and 48.6 µM (active) and inactive	inactive	inactive	inactive		inactive				
FC(F)(F)c1ccc(Cl)cc1	inactive	inactive	inactive	inactive		inactive	inactive	inactive	inactive	
N#CN=C(N)N	inactive	inactive	inactive	inactive		inactive	inactive	inactive	inactive	inactive

SMILES	Potency [1]	Potency [2]	Potency [3]	Potency [4]	outcome [5]	outcome [6]	outcome [7]	outcome [8]	outcome [9]	outcome [10]
O=C(O)c1cc(Oc2ccc(C(F)(F)F)cc2Cl)ccc1[N+](=O)[O-]	inactive	inactive	inactive	inactive		inactive		inactive	inactive	inactive
Cc1cccc(C)c1NC(=O)CN1CCCC1=O	inactive	inactive	inactive	inactive		inactive	inactive			
CNC(=O)O/N=C/C(C)(C)S(C)(=O)=O	inactive	inactive	inactive	inactive	inactive	inactive	inactive			
CN(C)CCC#N	inactive	inactive	inactive	inactive		inactive	inactive			
Nc1nc(N)nc(NC2CC2)n1	inactive	inactive	inactive	inactive		inactive		inactive	inactive	
CCCCC(CC)C(=O)Cl (centres undefined)	inactive	inactive	inactive	inactive		inactive	inactive	inactive	inactive	inactive
OC[C@@H](O)[C@H]1O[C@@H]2O[C@H](C(Cl)(Cl)Cl)O[C@@H]2[C@H]1O	inactive	inactive	inactive	inactive		inactive	inactive	inactive	inactive	
CC(C)c1cccc(C(C)C)c1O	inactive	inactive	inactive	inactive	inactive	inactive	inactive	inactive	inactive	inactive
CC12CC1(C)C(=O)N(c1cc(Cl)cc(Cl)c1)C2=O (centres undefined)	inactive	inactive	inactive	inactive	inactive	inactive			inactive	
Nc1ccc([As](=O)(O)O)cc1	inactive	inactive	inactive	inactive		inactive	inactive	inactive		inactive
NNc1ccccc1	inactive	inactive	inactive	inactive		inactive		inactive		inactive
CCOc1ccc(N)cc1	inactive	inactive	inactive	inactive		inactive	inactive	inactive		
N#Cc1cccc(C#N)c1	inactive	inactive	inactive	inactive		inactive		inactive		
CN1C(=O)CCS(=O)(=O)C1c1ccc(Cl)cc1 (centres undefined)	inactive	inactive	inactive	inactive		inactive		inactive		inactive
Cc1cccc(N)c1C	inactive	inactive	inactive	inactive		inactive	inactive	inactive		
C=CC#N	inactive	inactive	inactive	inactive		inactive	inactive	inactive		
CSc1nnc(C(C)(C)C)c(=O)n1N	inactive	inactive	inactive	inactive		inactive		inactive		
CC(=O)C1CCOC1=O (centres undefined)	inactive	inactive	inactive	inactive		inactive		inactive		inactive
Cc1cccc(C)c1N	inactive	inactive	inactive	inactive		inactive	inactive	inactive		inactive
Cc1ccc(O)c(C)c1	inactive	inactive	inactive	inactive		inactive	inactive	inactive		
CC(=O)/C=C/c1ccccc1	inactive	inactive	inactive	inactive		inactive		inactive		inactive
